# Measurements published in PubChem BioAssay (NCATS).
# Where “and” joins values, the source holds several entries; their conditions need not be identical. Equal entries are not always repeated. Values without a mark were called inactive. Inconclusive results are not listed. Calls of active or inactive are those of the source. Unless noted, calls come from the whole dose curve; as a rule, active = well fitted curve in the direction sought with a large enough effect; inconclusive = small, poorly fitted or top-dose-only effect, or another doubt; inactive = no such curve, though single readings can be large; an effect the other way counts as inactive or inconclusive.
# Legend:
# [1] = qHTS Assay for Identifying Gametocytocidal Compounds (AID 743244); note: potency is the fitted concentration of half-maximal effect;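 for max response: % is set by controls: 0 for no effect and ±100 for the full control effect; actives lower the fluorescent signal which means gametocytes are killed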; conditions: P. falciparum 3D7 stage III-V gametocytes, alamarBlue, 72 h; max response: stronger effect = lower value
# Method in brief: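 Late gametocytes (III–V), P. falciparum 3D7; 72 h drug, then 24 h alamarBlue; resazurin reduction read by fluorescence.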
# [2] = biological target: T1, Hexokinase-4 (Homo sapiens) + Glucokinase regulatory protein (Homo sapiens) (UniProt P35557+Q14397); assay: qHTS assay for inhibitors of recombinant human GCK-GKRP interaction: Diaphorase-coupled assay (AID 743205)
# T1 sequence (P35557 whole entry, looked up): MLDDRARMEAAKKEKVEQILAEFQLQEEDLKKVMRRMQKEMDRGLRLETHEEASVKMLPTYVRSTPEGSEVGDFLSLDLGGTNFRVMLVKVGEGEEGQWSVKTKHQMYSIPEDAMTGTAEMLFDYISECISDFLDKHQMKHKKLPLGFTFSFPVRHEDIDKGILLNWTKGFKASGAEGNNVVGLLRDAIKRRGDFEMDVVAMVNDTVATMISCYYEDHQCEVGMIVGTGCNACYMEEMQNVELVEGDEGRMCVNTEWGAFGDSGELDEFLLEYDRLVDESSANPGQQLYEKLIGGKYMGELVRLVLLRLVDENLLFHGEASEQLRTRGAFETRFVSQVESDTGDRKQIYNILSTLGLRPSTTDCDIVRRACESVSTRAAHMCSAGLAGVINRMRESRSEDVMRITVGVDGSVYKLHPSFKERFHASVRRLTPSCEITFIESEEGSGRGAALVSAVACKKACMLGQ
# T1 sequence (Q14397 whole entry, looked up): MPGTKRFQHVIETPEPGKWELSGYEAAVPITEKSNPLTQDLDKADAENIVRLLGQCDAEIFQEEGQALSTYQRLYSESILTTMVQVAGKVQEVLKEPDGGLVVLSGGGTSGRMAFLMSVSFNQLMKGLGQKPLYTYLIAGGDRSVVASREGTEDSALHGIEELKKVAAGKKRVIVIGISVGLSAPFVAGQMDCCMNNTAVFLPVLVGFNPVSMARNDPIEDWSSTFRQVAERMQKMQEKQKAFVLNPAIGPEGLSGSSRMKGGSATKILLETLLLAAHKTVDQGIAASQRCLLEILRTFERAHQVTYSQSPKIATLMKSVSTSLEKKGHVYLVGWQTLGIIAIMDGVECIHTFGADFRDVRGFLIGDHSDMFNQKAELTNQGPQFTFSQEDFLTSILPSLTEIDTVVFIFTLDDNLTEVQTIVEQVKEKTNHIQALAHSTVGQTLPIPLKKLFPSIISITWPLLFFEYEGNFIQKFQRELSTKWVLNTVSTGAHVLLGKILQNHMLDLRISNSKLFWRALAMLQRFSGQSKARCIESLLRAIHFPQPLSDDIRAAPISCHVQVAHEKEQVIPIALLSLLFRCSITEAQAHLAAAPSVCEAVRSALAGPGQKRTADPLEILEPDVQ
# Method in brief: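 GST-GCK (10 nM) with FLAG-GKRP (10 nM), 5 mM glucose and 0.4 mM ATP in pH 7.6 Hepes; compounds preincubated 20 min with substrate. G6PDH/diaphorase coupling converts resazurin to resorufin, read kinetically (ex 525/em 590 nm) for 30 min.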
# [3] = biological target: T1, Hexokinase-4 (Homo sapiens) + Glucokinase regulatory protein (Homo sapiens); assay: qHTS assay for inhibitors of recombinant human GCK-GKRP interaction: ADP-Glo assay (AID 743206);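 note: plate controls were DMSO plus enzyme for no effect and no enzyme for full effect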
# Method in brief: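 GST-GCK and FLAG-GKRP (15 nM each in the dispensed mix, with 2 uM S6P) react with 0.4 mM ATP and 5 mM glucose (final) in Hepes pH 7.6 for 60 min at room temperature. ADP is measured by ADP-Glo luminescence.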
# [4] = biological target: T1, Hexokinase-4 (Homo sapiens) + Glucokinase regulatory protein (Homo sapiens); assay: qHTS assay for inhibitors of recombinant human GCK-GKRP interaction: HTRF assay (AID 743207);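 note: 0% = DMSO with GCK present and -100% = DMSO wells lacking GCK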
# Method in brief: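 GST-GCK and FLAG-GKRP (5 nM each) were combined with 2 uM S6P in pH 7.1 Hepes/MgCl2/KCl/DTT buffer, then compound and anti-FLAG XL665/anti-GST K antibodies were added. After 60 min at room temperature, HTRF 665/615 nm emission was read.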
# [5] = qHTS assay for small molecule agonists of the antioxidant response element (ARE) signaling pathway measured by Nrf2-dependant transcriptional activity (AID 720636; active = well fitted curve in the direction sought with a large enough effect in the repeat runs; an effect the other way counts as inactive or inconclusive;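 note: HepG2 cells with an ARE-driven luciferase reporter; % of control where 0% means no effect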)
# Method in brief: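 Reporter gene assay, HepG2 ARE-luc: 16 hr compound, 37 C, 5% CO2; read-out luciferase luminescence.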
# [6] = qHTS assay for small molecule agonists of the antioxidant response element (ARE) signaling pathway measured by Nrf2-dependant transcriptional activity - cell viability counter screen (AID 720653; active = well fitted curve in the direction sought with a large enough effect in the repeat runs; an effect the other way counts as inactive or inconclusive; note: % is set by controls: 0 for no effect and ±100 for the full control effect); conditions: ARE-bla HepG2 viability, CellTiter-Glo ATP luminescence, 16 h; max response: stronger effect = lower value
# Method in brief: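 ARE-bla HepG2 cells (2,000/well) rested 5 hrs at 37C/5% CO2, then exposed to compounds in DMSO for 16 hrs. Viability was read in the same wells as intracellular ATP by luminescence, 30 min at room temperature after reagent addition.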
# [7] = qHTS assay for cell viability of HEK293 cells (AID 743288); conditions: ATP luminescence (CellTiter-Glo), 18 h, stronger effect = lower value; note: % is set by controls: 0 for no effect and ±100 for the full control effect; nearly all actives have a fitted effect of over 50% in size
# Method in brief: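 Parental HEK293 cells were seeded at 2,000 cells/well, rested at least 5 h at 37 C, then exposed to compounds in DMSO for 18 h at 37 C. Viability was read as ATP-dependent luciferase luminescence after 30 min at room temperature.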
# [8] = qHTS assay for cell viability of the p53RE-bla HCT-116 cell line (AID 743292); note: % is set by controls: 0 for no effect and ±100 for the full control effect; nearly all actives have a fitted effect of over 55% in size
# Method in brief: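 Readout: CellTiter-Glo luminescence after 30 min RT. Treatment: compounds in DMSO, 16 h, 37 C. Cells: CellSensor p53RE-bla HCT-116, 4,000/well, preincubated 5 h.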
structure (smiles),measurement,setting,value
CCCCCCCCCCCCCC[N+](C)(C)C,Potency,[1],14.1 µM (active)
CNC[C@H](O)[C@@H](O)[C@H](O)[C@H](O)CO,max response,[1],10.7%
CCN(CC)CCNC(=O)c1ccc(NS(C)(=O)=O)cc1,outcome,[2],inactive
same,outcome,[3],inactive
same,outcome,[4],inactive
CC(C)(C)c1ccc(O)c(O)c1,outcome,[5],inactive
same,max response,[6],-2.01% and -13.6%
same,max response,[7],-4.72% and -5.96%
same,Potency,[8],inactive
COC(=O)c1c(Cl)c(Cl)c(C(=O)OC)c(Cl)c1Cl,outcome,[5],inactive
same,max response,[6],-11.1%
same,max response,[7],-7.06%
same,Potency,[8],inactive
CN1CCCN=C1/C=C/c1cccs1,max response,[1],3.61%
CN(C(=O)C(Cl)Cl)c1ccc(OC(=O)c2ccco2)cc1,max response,[1],8.61%
Cc1cc2nc3ccc(=[N+](C)C)cc-3sc2cc1N,Potency,[1],6.31 µM (active)
OC[C@]1(O)OC[C@@H](O)[C@H](O)[C@@H]1O,max response,[1],13.1%
CCCCCCCCCCCCCCCC[N+](C)(C)Cc1ccccc1,Potency,[1],7.08 µM (active)
Nc1c[n+](N2CCOCC2)no1,max response,[1],2.15%
CO/N=C(/C(=O)N[C@@H]1C(=O)N2C(C(=O)[O-])=C(C[n+]3ccn4ncccc43)CS[C@H]12)c1nsc(N)n1,max response,[1],-9.85% and -19.4%
CC(=O)[C@H]1CC[C@H]2[C@@H]3C=CC4=CC(=O)CC[C@@]4(C)[C@@H]3CC[C@]12C,max response,[1],-3.42%
O=C1OC2(c3ccccc31)c1cc(I)c(O)c(I)c1Oc1c2cc(I)c(O)c1I,max response,[1],-3.42%
CCc1cc(S(=O)(=O)O)c2cc(C(C)C)cccc1-2,max response,[1],0.277%
CC(=O)N(CC(O)CO)c1c(I)c(C(=O)NCCO)c(I)c(C(=O)NCC(O)CO)c1I (stereo unspecified),max response,[1],13.7%
Cc1ccccc1C(=O)N1CC/C(=N\OS(=O)(=O)O)c2ccc(Cl)cc21,max response,[1],0.506%
CC(=O)OCC[N+](C)(C)C,max response,[1],0.348%
